Molecules are shown by their SMILES. About 79,000 compounds went through this panel and 15% of them were active in at least one assay; those are over-represented in the sample as a whole. Unmarked numbers belong to inactive results. Calls of active or inactive are those of the source. Cut-off read from the data, not from the text of the source: active = growth inhibition above about 70%; inactive = the rest.

We go through nine compounds from PubChem BioAssay (NCI).

Assay [1] is described as follows: NCI Yeast Anticancer Drug Screen. Data for the rad50 strain (AID 155).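 Note: 0% = growth of vehicle-only cultures of the same strain.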 As to conditions: S. cerevisiae rad50 strain growth inhibition, stronger effect = higher value. The procedure, abridged: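 Vehicle-treated cultures provide the reference for the growth inhibition reported for compound-exposed, repair-deficient yeast.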
Assay [2] in a line: NCI Yeast Anticancer Drug Screen. Data for the mec2-1 strain (AID 157). As to conditions: S. cerevisiae mec2-1 strain, stronger effect = higher value. In a few lines: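 Each compound was tested on mec2-1 yeast, a strain altered in DNA damage repair or cell cycle control. Growth inhibition is reported relative to vehicle.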
A short description of assay [3]: NCI Yeast Anticancer Drug Screen. Data for the sgs1 mgt1 strain (AID 161).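 Note: 0% = growth of cultures given vehicle only.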 As to conditions: S. cerevisiae sgs1 mgt1 strain, stronger effect = higher value. In a few lines:
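Mutant yeast exposed to compound; growth scored against vehicle-only wells.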

The nature of assay [4]: NCI Yeast Anticancer Drug Screen. Data for the cln2 rad14 strain (AID 165).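 Note: 0% = growth equal to vehicle treated cultures.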 As to conditions: S. cerevisiae cln2 rad14 strain, stronger effect = higher value. In a few lines:
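Test compounds were added to cln2 rad14 yeast cultures; inhibition of growth was then determined by comparison with vehicle treatment.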

The nature of assay [5]: NCI Yeast Anticancer Drug Screen. Data for the bub3 strain (AID 167). The note with it: S. cerevisiae bub3 mutant strain, stronger effect = higher value. The procedure, abridged: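 Mutant yeast screening strain plus compound; vehicle-treated cultures serve as the 0% inhibition reference.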
Assay [6] can be described thus: NCI Yeast Anticancer Drug Screen. Data for the mlh1 rad18 strain (AID 175). The note with it: S. cerevisiae mlh1 rad18 strain growth inhibition, stronger effect = higher value. In a few lines:
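Inhibition values reflect reduced growth of mutant yeast versus vehicle-treated controls following compound exposure; the mutations affect DNA damage repair.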

The mark [7] stands for this setting: at 5.0 µM (retest, dose inferred, filed as 0.5).
[8] abbreviates: at 50.0 µM (retest, dose inferred, filed as 5.0).

On to `Nc1nccc2c1ncn2C1C=C(CO)C(O)C1O` (configuration not stated), for which the growth inhibition in assay [1] (setting [7]) is 15%; in assay [1] (setting [8]) it was 67%; in assay [1] (at 50.0 µM), 38.5%; in assay [2] (setting [7]), 3%; in assay [2] (setting [8]) it was 90% (active); in assay [2] (at 50.0 µM) it was 45.4%. The growth inhibition in assay [3] (setting [7]) is 6%; in assay [3] (setting [8]), 80% (active); in assay [3] (at 50.0 µM), 54.5%; in assay [4] (setting [7]) it was 0%; in assay [4] (setting [8]), 26%; in assay [4] (at 50.0 µM), 57.5%. Also, the growth inhibition in assay [5] (setting [7]) was 21%; in assay [5] (setting [8]), 94% (active); in assay [5] (at 50.0 µM), 57.1%; in assay [6] (setting [7]), 18%; in assay [6] (setting [8]) it was 89% (active); in assay [6] (at 50.0 µM), -8.5%.

For the compound `O=[N+]([O-])c1c(Cl)cccc1-c1c[nH]cc1Cl`, the growth inhibition in assay [1] (setting [7]) is 12%; in assay [1] (setting [8]), 99% (active); in assay [1] (at 50.0 µM), 92.8% (active); in assay [2] (setting [7]) it was 25%; in assay [2] (setting [8]), 98% (active); in assay [2] (at 50.0 µM), 93.4% (active). For the same compound, the growth inhibition in assay [3] (setting [7]) is 19%; in assay [3] (setting [8]), 100% (active); in assay [3] (at 50.0 µM), 93.5% (active); in assay [4] (setting [7]), -1%; in assay [4] (setting [8]), 99% (active); in assay [4] (at 50.0 µM), 90.9% (active). The growth inhibition in assay [5] (setting [7]) was 6%; in assay [5] (setting [8]), 99% (active); in assay [5] (at 50.0 µM) it was 92.2% (active); in assay [6] (setting [7]) it was 44%; in assay [6] (setting [8]), 99% (active); in assay [6] (at 50.0 µM), 37.8%.

In the case of `COc1cc2c(c(OC)c1OC)-c1ccc(O)c(=O)cc1C(N=Cc1ccccc1)CC2` (configuration not stated), the growth inhibition is -5% in assay [1] (setting [7]); -5% in assay [1] (setting [8]); -17.9% in assay [1] (at 50.0 µM); -6% in assay [2] (setting [7]); -7% in assay [2] (setting [8]); -4.45% in assay [2] (at 50.0 µM). Moreover, the growth inhibition was -8% in assay [3] (setting [7]); -3% in assay [3] (setting [8]); -5.3% in assay [3] (at 50.0 µM); -7% in assay [4] (setting [7]); 4% in assay [4] (setting [8]); 31.9% in assay [4] (at 50.0 µM). Also, the growth inhibition in assay [5] (setting [7]) is -2%; in assay [5] (setting [8]), -2%; in assay [5] (at 50.0 µM), 0.2%; in assay [6] (setting [7]), -2%; in assay [6] (setting [8]), 0%; in assay [6] (at 50.0 µM), 18.8%.

In the case of `COc1ccc(/C(C#N)=C/c2ccncc2)cc1`, the growth inhibition in assay [1] (setting [7]) is 1%; in assay [1] (setting [8]), 28%; in assay [1] (at 50.0 µM), 73.2% (active); in assay [2] (setting [7]) it was -49%; in assay [2] (setting [8]), 14%; in assay [2] (at 50.0 µM), 39.2%. Moreover, the growth inhibition in assay [3] (setting [7]) is -2%; in assay [3] (setting [8]) it was 28%; in assay [3] (at 50.0 µM), 68%; in assay [4] (setting [7]), 4%; in assay [4] (setting [8]), 23%; in assay [4] (at 50.0 µM), 46.4%. Also, the growth inhibition in assay [5] (setting [7]) was 7%; in assay [5] (setting [8]), 67%; in assay [5] (at 50.0 µM) it was 77.4% (active); in assay [6] (setting [7]), -3%; in assay [6] (setting [8]), 28%; in assay [6] (at 50.0 µM), 51.3%.

Take `CCCCCCCCCCCC1=NCC(C)N1` (configuration not stated): the growth inhibition in assay [1] (setting [7]) is -39%; in assay [1] (setting [8]), 26%; in assay [1] (at 50.0 µM) it was 71.9% (active); in assay [2] (setting [7]), 2%; in assay [2] (setting [8]) it was 27%; in assay [2] (at 50.0 µM), -2.95%. Besides, the growth inhibition was -3% in assay [3] (setting [7]); 1% in assay [3] (setting [8]); 28.6% in assay [3] (at 50.0 µM); -46% in assay [4] (setting [7]); -5% in assay [4] (setting [8]); 44.4% in assay [4] (at 50.0 µM). The growth inhibition in assay [5] (setting [7]) was 0%; in assay [5] (setting [8]) it was 36%; in assay [5] (at 50.0 µM), 45%; in assay [6] (setting [7]), -29%; in assay [6] (setting [8]), 15%; in assay [6] (at 50.0 µM), 46%.

For `CCC(CO)Nc1nc2ccc(Br)cc2c2ccccc12` (configuration not stated), the growth inhibition in assay [1] (setting [7]) was 15%; in assay [1] (setting [8]), 82% (active); in assay [1] (at 50.0 µM), 76% (active); in assay [2] (setting [7]), 4%; in assay [2] (setting [8]) it was 59%; in assay [2] (at 50.0 µM), 49.5%. Moreover, the growth inhibition is 5% in assay [3] (setting [7]); 95% (active) in assay [3] (setting [8]); 86% (active) in assay [3] (at 50.0 µM); 0% in assay [4] (setting [7]); 56% in assay [4] (setting [8]); 66% in assay [4] (at 50.0 µM). Besides, the growth inhibition was 2% in assay [5] (setting [7]); 84% (active) in assay [5] (setting [8]); 63.6% in assay [5] (at 50.0 µM); 8% in assay [6] (setting [7]); 96% (active) in assay [6] (setting [8]); 93.9% (active) in assay [6] (at 50.0 µM).

On to `CN1C=C(C#N)CCC1Sc1ccc(Cl)cc1` (configuration not stated), for which the growth inhibition is -7% in assay [1] (setting [7]); 38% in assay [1] (setting [8]); 58.1% in assay [1] (at 50.0 µM); 5% in assay [2] (setting [7]); 65% in assay [2] (setting [8]); 58.6% in assay [2] (at 50.0 µM). Further, the growth inhibition in assay [3] (setting [7]) was 3%; in assay [3] (setting [8]), 54%; in assay [3] (at 50.0 µM), 92.6% (active); in assay [4] (setting [7]), -3%; in assay [4] (setting [8]), 11%; in assay [4] (at 50.0 µM) it was 76.8% (active). Also, the growth inhibition is -4% in assay [5] (setting [7]); 60% in assay [5] (setting [8]); 59.3% in assay [5] (at 50.0 µM); 22% in assay [6] (setting [7]); 82% (active) in assay [6] (setting [8]); 86.9% (active) in assay [6] (at 50.0 µM).

On to `c1ccc(-c2cc(-c3cc(-c4ccccn4)[nH]n3)n[nH]2)nc1`, for which the growth inhibition in assay [1] (setting [7]) was 5%; in assay [1] (setting [8]), 4%; in assay [1] (at 50.0 µM) it was 17.2%; in assay [2] (setting [7]), 0%; in assay [2] (setting [8]), -11%; in assay [2] (at 50.0 µM), 0.75%. The growth inhibition is 0% in assay [3] (setting [7]); 18% in assay [3] (setting [8]); 23.5% in assay [3] (at 50.0 µM); -1% in assay [4] (setting [7]); -16% in assay [4] (setting [8]); 9.05% in assay [4] (at 50.0 µM). The growth inhibition was 4% in assay [5] (setting [7]); 7% in assay [5] (setting [8]); 3.4% in assay [5] (at 50.0 µM); -5% in assay [6] (setting [7]); 4% in assay [6] (setting [8]); 19.6% in assay [6] (at 50.0 µM).

For `CN(Nc1ccc(Cl)cc1)c1ccc(Cl)cc1`, the growth inhibition in assay [1] (setting [7]) was 1%; in assay [1] (setting [8]) it was 95% (active); in assay [1] (at 50.0 µM), 73.2% (active); in assay [2] (setting [7]), 12%; in assay [2] (setting [8]), 98% (active); in assay [2] (at 50.0 µM) it was 64%. In addition, the growth inhibition in assay [3] (setting [7]) was 0%; in assay [3] (setting [8]) it was 97% (active); in assay [3] (at 50.0 µM), 79.2% (active); in assay [4] (setting [7]), 5%; in assay [4] (setting [8]) it was 95% (active); in assay [4] (at 50.0 µM) it was 53.1%. In addition, the growth inhibition was 9% in assay [5] (setting [7]); 97% (active) in assay [5] (setting [8]); 77% (active) in assay [5] (at 50.0 µM); -9% in assay [6] (setting [7]); 96% (active) in assay [6] (setting [8]); 75.3% (active) in assay [6] (at 50.0 µM).
